Among all 5,500 compounds or so, about 2,000 (36%) were called active. Another 18% or so got no clear call; they are omitted. Cut-off read from the data, not from the text of the source: active = normalized growth mostly below about 0.91 (no sharp cut-off); inconclusive = no clear call, values can overlap the other calls; inactive = mostly above about 0.92. This is one part of the list.
Experiment: chemical genetic growth profiling, strain panel (AID 1159580);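 note: tested at 20 µM; growth read once vehicle control cultures reached saturation at 30 °C; 1 = growth at the plate median or of vehicle wells; lower values mean less growth of the strain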
Conditions: growth OD
[1] = S. cerevisiae deletion strains, locus YDL101C, strain DUN1, hits give low values
[2] = S. cerevisiae deletion strains, locus YHR030C, strain SLT2, hits give low values

Measured: normalized growth

O=C1/C(=C/c2cccs2)COc2ccccc21
active: S. cerevisiae deletion strains, locus YBL105C, strain PKC1, hits give low values 0.899 | [1] 0.908 | [2] 0.778 | S. cerevisiae deletion strains, locus YIL147C, strain SLN1, hits give low values 0.891 | S. cerevisiae deletion strains, locus YJR066W, strain TOR1 (second series), hits give low values 0.603 | S. cerevisiae deletion strains, locus YLR113W, strain HOG1, hits give low values 0.667 | S. cerevisiae deletion strains, locus YOR329C, strain SCD5, hits give low values 0.9 | S. cerevisiae deletion strains, locus YPL209C, strain IPL1, hits give low values 0.894 | S. cerevisiae deletion strains, locus YPL256C, strain CLN2, hits give low values 0.802
inactive: S. cerevisiae deletion strains, locus YAR019C, strain CDC15, hits give low values 0.903 | S. cerevisiae deletion strains, locus YBR135W, strain CKS1, hits give low values 0.913 | S. cerevisiae deletion strains, locus YBR136W, strain MEC1, hits give low values 0.899 | S. cerevisiae deletion strains, locus YBR160W, strain CDC28, hits give low values 0.908 | S. cerevisiae deletion strains, locus YDL017W, strain CDC7, hits give low values 0.911 | S. cerevisiae deletion strains, locus YDL028C, strain MPS1, hits give low values 0.9 | S. cerevisiae deletion strains, locus YDL108W, strain KIN28, hits give low values 0.901 | S. cerevisiae deletion strains, locus YDL132W, strain cdc53, hits give low values 0.902 | S. cerevisiae deletion strains, locus YDL214C, strain PRR2, hits give low values 0.793 | S. cerevisiae deletion strains, locus YDR052C, strain DBF4, hits give low values 0.93 | S. cerevisiae deletion strains, locus YDR054C, strain cdc34, hits give low values 0.88 | S. cerevisiae deletion strains, locus YDR226W, strain ADK1, hits give low values 0.901 | S. cerevisiae deletion strains, locus YDR477W, strain SNF1, hits give low values 0.779 | S. cerevisiae deletion strains, locus YER123W, strain YCK3, hits give low values 0.73 | S. cerevisiae deletion strains, locus YER133W, strain GLC7, hits give low values 0.765 | S. cerevisiae deletion strains, locus YFL009W, strain cdc4, hits give low values 0.901 | S. cerevisiae deletion strains, locus YFL029C, strain CAK1, hits give low values 0.897 | S. cerevisiae deletion strains, locus YFR003C, strain YPI1, hits give low values 0.906 | S. cerevisiae deletion strains, locus YFR019W, strain FAB1, hits give low values 0.884 | S. cerevisiae deletion strains, locus YFR028C, strain CDC14, hits give low values 0.901 | S. cerevisiae deletion strains, locus YGR040W, strain KSS1, hits give low values 0.766 | S. cerevisiae deletion strains, locus YGR052W, strain FMP48, hits give low values 0.767 | S. cerevisiae deletion strains, locus YGR092W, strain DBF2, hits give low values 0.684 | S. cerevisiae deletion strains, locus YHR079C, strain IRE1, hits give low values 0.871 | S. cerevisiae deletion strains, locus YHR082C, strain KSP1, hits give low values 0.735 | S. cerevisiae deletion strains, locus YHR205W, strain SCH9, hits give low values 0.783 | S. cerevisiae deletion strains, locus YJL095W, strain BCK1, hits give low values 0.832 | S. cerevisiae deletion strains, locus YJL128C, strain PBS2, hits give low values 0.873 | S. cerevisiae deletion strains, locus YJL157C, strain FAR1, hits give low values 0.789 | S. cerevisiae deletion strains, locus YJR016C, strain ILV3, hits give low values 0.9 | S. cerevisiae deletion strains, locus YJR066W, strain TOR1, hits give low values 0.762 | S. cerevisiae deletion strains, locus YKL048C, strain ELM1, hits give low values 0.873 | S. cerevisiae deletion strains, locus YKL067W, strain YNK1, hits give low values 0.831 | S. cerevisiae deletion strains, locus YKL101W, strain HSL1, hits give low values 0.829 | S. cerevisiae deletion strains, locus YKL193C, strain SDS22, hits give low values 0.901 | S. cerevisiae deletion strains, locus YKL203C, strain TOR2, hits give low values 0.853 | S. cerevisiae deletion strains, locus YLR133W, strain CKI1, hits give low values 0.86 | S. cerevisiae deletion strains, locus YLR403W, strain SFP1, hits give low values 0.796 | S. cerevisiae deletion strains, locus YML070W, strain DAK1, hits give low values 0.802 | S. cerevisiae deletion strains, locus YMR001C, strain CDC5, hits give low values 0.895 | S. cerevisiae deletion strains, locus YMR205C, strain PFK2 (second series), hits give low values 0.831 | S. cerevisiae deletion strains, locus YMR277W, strain FCP1, hits give low values 0.909 | S. cerevisiae deletion strains, locus YNL006W, strain LST8, hits give low values 0.916 | S. cerevisiae deletion strains, locus YNL020C, strain ARK1, hits give low values 0.839 | S. cerevisiae deletion strains, locus YNL161W, strain CBK1, hits give low values 0.906 | S. cerevisiae deletion strains, locus YNL183C, strain NPR1, hits give low values 0.763 | S. cerevisiae deletion strains, locus YNL207W, strain RIO2, hits give low values 0.9 | S. cerevisiae deletion strains, locus YNL222W, strain SSU72, hits give low values 0.91 | S. cerevisiae deletion strains, locus YNL307C, strain MCK1 (second series), hits give low values 0.803 | S. cerevisiae deletion strains, locus YOL078W, strain AVO1, hits give low values 0.906 | S. cerevisiae deletion strains, locus YOL136C, strain PFK27, hits give low values 0.816 | S. cerevisiae deletion strains, locus YOR061W, strain CKA2, hits give low values 0.813 | S. cerevisiae deletion strains, locus YOR119C, strain RIO1, hits give low values 0.833 | S. cerevisiae deletion strains, locus YOR231W, strain MKK1, hits give low values 0.82 | S. cerevisiae deletion strains, locus YPL031C, strain PHO85, hits give low values 0.756 | S. cerevisiae deletion strains, locus YPL153C, strain RAD53, hits give low values 0.777 | S. cerevisiae deletion strains, locus YPL204W, strain HRR25, hits give low values 0.786 | S. cerevisiae deletion strains, locus YPR025C, strain CCL1, hits give low values 0.911 | S. cerevisiae deletion strains, locus YPR106W, strain ISR1, hits give low values 0.901 | S. cerevisiae deletion strains, locus YPR111W, strain DBF20, hits give low values 0.907 | S. cerevisiae deletion strains, strain NNK1, hits give low values 0.906 | S. cerevisiae deletion strains, strain TSCII, hits give low values 0.895

O=C1/C(=C/c2ccc(Cl)cc2)COc2ccc(F)cc21
inactive: S. cerevisiae deletion strains, locus YAL013W, strain DEP1, hits give low values 0.956 | S. cerevisiae deletion strains, locus YBR229C, strain ROT2, hits give low values 0.978 | [1] 1.01 | S. cerevisiae deletion strains, locus YDR150W, strain NUM1, hits give low values 1.01 | S. cerevisiae deletion strains, locus YEL061C, strain CIN8, hits give low values 0.934 | S. cerevisiae deletion strains, locus YGR078C, strain PAC10, hits give low values 0.972 | S. cerevisiae deletion strains, locus YGR229C, strain SMI1, hits give low values 0.951 | S. cerevisiae deletion strains, locus YHR087W, strain rtc3, hits give low values 0.96 | S. cerevisiae deletion strains, locus YJR043C, strain POL32, hits give low values 0.977 | S. cerevisiae deletion strains, locus YJR075W, strain HOC1, hits give low values 0.98 | S. cerevisiae deletion strains, locus YLR058C, strain SHM2 (second series), hits give low values 0.959 | S. cerevisiae deletion strains, locus YML094W, strain GIM5, hits give low values 0.941 | S. cerevisiae deletion strains, locus YMR219W, strain ESC1, hits give low values 0.963 | S. cerevisiae deletion strains, locus YMR263W, strain SAP30, hits give low values 0.942 | S. cerevisiae deletion strains, locus YNL153C, strain GIM3, hits give low values 0.986 | S. cerevisiae deletion strains, locus YNL322C, strain KRE1, hits give low values 0.959 | S. cerevisiae deletion strains, locus YPL055C, strain LGE1, hits give low values 0.963 | S. cerevisiae strains, strain wild type, hits give low values 0.967
active: [2] 0.305 | S. cerevisiae deletion strains, locus YLR039C, strain RIC1, hits give low values 0.472 | S. cerevisiae deletion strains, locus YLR085C, strain ARP6, hits give low values 0.431 | S. cerevisiae deletion strains, locus YLR262C, strain YPT6, hits give low values 0.528 | S. cerevisiae deletion strains, locus YNL298W, strain CLA4 (second series), hits give low values 0.83 | S. cerevisiae deletion strains, locus YNR030W, strain Alg12, hits give low values 0.829 | S. cerevisiae deletion strains, locus YPL241C, strain CIN2, hits give low values 0.704 | S. cerevisiae deletion strains, locus YPR135W, strain CTF4, hits give low values 0.405

Reference: PubChem BioAssay AID1159580 (chemical genetic matrix, 2015)
